A selection: hits, their analogues and other compounds. The true share with any hit is near 21%.
IL1B secr inh = qHTS for Inhibitors of Inflammasome Signaling: IL-1-beta AlphaLISA Primary Screen; THP-1 LPS/ATP IL-1B secretion, AlphaLISA, 16 h; stronger effect = lower value; activity change, % at 57.5 µM; 360,000 compounds, 4.7% hits; in the data active = activity change below about -50%; inconclusive = mostly about -30% to -49%
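THP-1 cells pretreated 1 hr with compounds (up to 57.5 uM final), then stimulated with LPS (250 ng/mL final) plus ATP (1.25 mM final); secreted IL-1B measured by AlphaLISA after 16 hr, decreased signal indicating inhibition.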
RORgamma inh = qHTS for inhibitors of ROR gamma transcriptional activity. Potency, µM (doses to about 53.6 µM), inactives show top-dose activity change, negative = inhibition, most hits filed as inhibitors. Drosophila S2 Gal4-RORgamma UAS-luciferase reporter, 20 h. 310,000 compounds, 5.4% hits; also: potency is read from the fitted curve at half-maximal effect; nearly all actives have a fitted effect of over 60% in size
Target sequence (P51450 whole entry, looked up, the tested form may be a part): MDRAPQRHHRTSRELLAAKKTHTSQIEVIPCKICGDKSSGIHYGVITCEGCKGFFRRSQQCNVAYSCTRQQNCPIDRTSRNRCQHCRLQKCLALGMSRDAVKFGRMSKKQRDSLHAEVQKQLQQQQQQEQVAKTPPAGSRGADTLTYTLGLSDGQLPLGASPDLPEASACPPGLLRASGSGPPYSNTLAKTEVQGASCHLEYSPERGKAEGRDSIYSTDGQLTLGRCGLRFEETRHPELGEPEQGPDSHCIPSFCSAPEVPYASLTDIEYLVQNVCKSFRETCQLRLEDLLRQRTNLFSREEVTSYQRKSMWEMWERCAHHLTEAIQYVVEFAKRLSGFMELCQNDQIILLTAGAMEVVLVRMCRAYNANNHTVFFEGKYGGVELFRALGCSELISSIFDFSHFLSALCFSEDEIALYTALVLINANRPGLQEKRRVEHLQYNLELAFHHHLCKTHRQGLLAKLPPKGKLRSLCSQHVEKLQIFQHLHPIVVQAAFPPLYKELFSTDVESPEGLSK
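Stable Schneider cell line, Gal4 DNA-binding domain fused to ROR gamma, UAS-luciferase. Cmpd 1 hr RT → CuSO4 700 uM final → 20 hr RT → luciferase reagent 10 min → luminescence.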
Gal4-VP16 FLuc = VP16 counterscreen qHTS for inhibitors of ROR gamma transcriptional activity. Drosophila S2 Gal4-VP16 UAS-luciferase, luminescence, 20 h. Potency, µM (series often up to 53.6 µM), for inactives: at the top dose activity, negative = inhibition, most hits filed as inhibitors. 310,000 compounds, 3.5% hits. AID 2546, 2010;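 also: Gal4-VP16 expression switched on by copper sulfate through the metallothionein promoter; potency is read from the fitted curve at half-maximal effect; nearly all actives have a fitted effect of over 50% in size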
DT40 TDP1 no CPT = qHTS for Inhibitors of human tyrosyl-DNA phosphodiesterase 1 (TDP1): qHTS in cells in absence of CPT. 420,000 compounds, 15% hits. Potency, µM (series often up to 46.2 µM), for the others: at the highest dose activity change, negative = growth inhibition, actives largely listed as inhibitors. AID 686978, 2013. DT40 Tdp1-/- hTDP1 cells, no CPT, ATP luminescence, 48 h; also: potency is read from the fitted curve at half-maximal effect; nearly all actives have a fitted effect of over 55% in size
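Cells were dispensed at 400 per well, compounds added by pin tool, plates incubated ≥48 hr at 37 °C, then CellTiter-Glo added for 30 min at room temperature before luminescence reading. Line: DT40 Tdp1-/- complemented with hTDP1; camptothecin omitted.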
DT40 TDP1 CPT = qHTS for Inhibitors of human tyrosyl-DNA phosphodiesterase 1 (TDP1): qHTS in cells in presence of CPT; Potency, µM (titrated, usually from 46.2 µM), inactives show at the top dose activity change, negative = growth inhibition, hits mostly inhibitors; 420,000 compounds, 12% hits; chicken DT40 Tdp1-/-;hTDP1 cells + 20 nM CPT, ATP luminescence, 48 h; also: potency is read from the fitted curve at half-maximal effect; nearly all actives have a fitted effect of over 55% in size
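Chicken DT40 Tdp1-/- cells stably complemented with human TDP1 were seeded at 400 cells/well in medium containing 20 nM camptothecin, exposed to pin-transferred compounds, and grown at 37 °C for at least 48 hr. Viability was read as ATP luminescence.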
ELG1 repair inh = qHTS screen for small molecules that inhibit ELG1-dependent DNA repair in human embryonic kidney (HEK293T) cells expressing luciferase-tagged ELG1; HEK293T ELG1-luciferase reporter, luminescence, 16 h; DNA damage induced by 5-fluorouridine; 330,000 compounds, 2.3% hits; Potency, µM (top dose mostly 46.1 µM), inactives show at the highest dose activity change, negative = inhibition, usual class: inhibitors; AID 504467, 2011; also: potency is read from the fitted curve at half-maximal effect; nearly all actives have a fitted effect of over 55% in size
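Luminescence from the luciferase reporter, measured 30 min after ONE-Glo reagent at room temperature, was the read-out. Beforehand, 2,000 cells per well were exposed for 16 hr at 37 °C to 5-fluorouridine together with compound or vehicle.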
* hit, by the source's call; i = inactive; ? = inconclusive; . = not tested or not shown; [ ] = another dose, or the depositor's remark. Unless noted, calls follow the shape of the dose curve; as a rule, active = well fitted curve in the direction sought with a large enough effect; inconclusive = small, poorly fitted or top-dose-only effect, or another doubt; inactive = no such curve, though single readings can be large; an effect the other way counts as inactive or inconclusive. % is scaled to controls: 0 for no effect and ±100 for the full control effect.

SMILES	IL1B secr inh	RORgamma inh	Gal4-VP16 FLuc	DT40 TDP1 no CPT	DT40 TDP1 CPT	ELG1 repair inh
O=C(O)c1ccc(NC2=C/C(=N/S(=O)(=O)c3cccs3)c3ccccc3C2=O)cc1	-94*	.	.	6.5µM*	9.2µM*	.
O=C(/C=C/c1cccs1)c1cc(F)ccc1OC(=O)N1CCOCC1	-54*	.	.	?	23µM*	.
Nc1ccn([C@@H]2O[C@H](CN=C3NS(=O)(=O)c4ccccc43)[C@@H](O)[C@H]2O)c(=O)n1	19	.	.	5%	-21%	.
COc1ccc2c(c1)O[C@H](c1ccc3c(c1)OCO3)[C@@H](OC(=O)NS(=O)(=O)c1ccc(F)cc1)C2=O	.	0%	7%	.	.	.
CC1CCc2nc(NC(=O)CCSc3ccccc3)sc2C1 (stereo not drawn)	-12	1%	-1%	-10%	-7%	?
Cc1ccc(NC(=O)COc2ccccc2C(=O)NCCN(C)C)cc1	.	4%	-7%	.	.	?
COc1cccc(CNC(=O)c2c(OC)cc(=O)n3c2CCN(C(=O)c2csc(C)n2)CC3)c1	.	.	.	-1%	0%	.
C/C=C/c1ccc(OCC(=O)O)c(OC)c1	16	1%	1%	-16%	-2%	8%
Cc1nc2ccccc2nc1CN1CCOc2ccc(CN3CCc4sccc4C3)cc2C1	.	.	.	-9%	9%	.
Cc1cc(N2CCN(C)CC2)nc2ccc(NC(=S)N3CCN(c4cccc(Cl)c4)CC3)cc12	19	-20%	-23%	2.6µM*	1.8µM*	6%
Cc1ccc(SC[C@H](c2ccccc2)N2CCN(C)CCC2=O)cc1	-3	3%	26%	?	-16%	?
Cc1cccc([C@H]2[C@@H]3C=CCC[C@@]3(C)C(=O)N2Cc2ccccc2)c1	.	43%	21%	.	.	.
Cc1cccnc1C(NC(=O)C1CCN(Cc2cn(C)c3ccccc23)CC1)c1ccc(Cl)cc1 (stereo not drawn)	?	.	.	4.6µM*	4.6µM*	.
CN(C)c1ccc(-c2ccc3ncnc(NCc4ccccc4)c3c2)cc1	.	9%	-1%	?	?	.
CCCCCCOc1ccc(N2C(=O)CC(N3CCN(CCN=CC4=C(O)CC(C)(C)CC4=O)CC3)C2=O)cc1 (stereo not drawn)	-4	11%	1%	?	-7%	-2%
Cc1cccc(Sc2c([N+](=O)[O-])ncn2C)c1	-20	-16%	?	23µM*	?	16%
N#CC1=C(N)NC(=S)C(C(N)=O)C1c1ccc(Cl)cc1Cl (stereo not drawn)	5	?	?	18µM*	10µM*	-3%
COc1cc(/C=N/NC(=O)c2sc(N)c(C#N)c2C)ccc1O	-90*	-19%	-9%	15µM*	?	16%
CN(C)C(=O)CCc1ccc2c3c([nH]c2c1)[C@]1(CCC2CCCC2)[C@@H](C(=O)N2CCOCC2)C[C@H](CC(=O)NCC24CC5CC(CC(C5)C2)C4)C(=O)N1CC3	-27	.	.	23µM*	?	?
COc1ccccc1C(=O)N1CCCC(c2nc(SCCN3CCOCC3)ncc2C)C1 (stereo not drawn)	.	.	.	?	-10%[9.04 µM]	.
COC(=O)N/N=C/c1cn(Cc2ccc(Cl)cc2Cl)c2ccccc12	-28	?	-14%	?	?	-13%
Nc1nc(N=Nc2ccc(O)cc2)cc(=O)[nH]1	-27	.	.	?	-8%	.
CCc1ccc(C(=O)NC(=S)Nc2ccc3c(c2)OCCO3)cc1	-5	7.1µM*	7.1µM*	?	?	?
COc1ccc(S(=O)(=O)N2CCC(N3CCN(Cc4ccc(F)cc4)C(=O)C3=O)CC2)cc1	.	.	.	-26%	-20%	.
Cc1c[nH]c2cccc(OCC(O)CNC(C)(C)C)c12 (stereo not drawn)	-7	1.4µM*	-11%	-6%	5%	19%
SMILES	IL1B secr inh	RORgamma inh	Gal4-VP16 FLuc	DT40 TDP1 no CPT	DT40 TDP1 CPT	ELG1 repair inh
Cc1cccc(OCC(=O)Nc2ccc(C(=O)NCc3cccnc3)cc2)c1	.	12%	-5%	.	.	-18%
CCCn1c(-c2cccs2)nc2nc3ccccc3nc21	12	-6%	-6%	16µM*	18µM*	?
CCC(C)c1ccc(NC(=S)NCc2cccnc2)cc1 (stereo not drawn)	0	?	22µM*	7.3µM*	?	1%
CC1(C)Cc2c(C#N)c(NCCN3CCOCC3)nc(-c3ccccc3)c2CO1	-11	14%	-3%	-29%	?	8.2µM*
C=CCNc1nc(NCc2ccc(NC(C)=O)cc2)c2sc(-c3ccccc3)cc2n1	?	.	.	9.2µM*	8.2µM*	.
CN(C(=O)c1cccc(NC(=O)Cc2ccc(NC(=O)C3CCCN(C(=O)C4CCCC4)C3)cc2)c1)C1CCCCC1 (stereo not drawn)	31	.	.	16µM*	?	.
CC1=NN(C(N)=S)C(=O)C1N=Nc1cccc(Cl)c1 (stereo not drawn)	-1	0.79µM*	2µM*	-17%	-23%	?
Cc1oc(-c2ccc(Cl)cc2)nc1CN1CCCC(C(=O)NCCc2ccccc2)C1 (stereo not drawn)	.	.	.	5.8µM*	8.2µM*	.
CCCC(=O)Nc1ccc(C(=O)NNC(=O)c2ccco2)cc1	8	32%	?	-1%	1%	8%
O=C(CSc1nc2ccccc2s1)NC1CCCC1	13	-37%	20%	8%	10%	0%
Cc1ccc(C(=O)NCC(=O)N2CCN(c3ccccc3O)CC2)s1	-17	.	.	2.9µM*	-3%	.
COc1ccc(-n2c(COc3cccc4cccnc34)nnc2SCC(=O)O)cc1	12	-10%	-3%	-2%	-7%	8%
CCn1c(=O)cc(OCC(=O)NC2CC2)c2ccccc21	-16	-20%	1%	30%	2%	?
O=C(O)CCC(=O)NNC(=O)COc1ccc2ccccc2c1Br	3	-18%	-4%	5%	0%	-4%
O=C(NCc1ccccc1)c1ccc2c(c1)N(Cc1ccc(F)cc1)CCS2	.	.	.	18µM*	?	.
CCOC(=O)N/N=C(C)/C=C/c1ccco1	15	?	21%	-19%	12%	?
